In all, about 65,000 compounds went through this assay and about 65 (0.1%) showed an effect of 50% or more. The list comes from a sample in which strong results are over-represented; it also holds similar structures and randomly drawn compounds.
The molecules below were run against Tryptophan--tRNA ligase (Mycobacterium tuberculosis (strain ATCC 25618 / H37Rv)) (UniProt P9WFT3) (assay: Biochemical assay for Mt-TrpRS). Settings: 10 µM.
Assay type: functional
Design: scale not given: direction of the effect not stated beside the values

Chain of Tryptophan--tRNA ligase (Mycobacterium tuberculosis (strain ATCC 25618 / H37Rv)) (P9WFT3 whole entry): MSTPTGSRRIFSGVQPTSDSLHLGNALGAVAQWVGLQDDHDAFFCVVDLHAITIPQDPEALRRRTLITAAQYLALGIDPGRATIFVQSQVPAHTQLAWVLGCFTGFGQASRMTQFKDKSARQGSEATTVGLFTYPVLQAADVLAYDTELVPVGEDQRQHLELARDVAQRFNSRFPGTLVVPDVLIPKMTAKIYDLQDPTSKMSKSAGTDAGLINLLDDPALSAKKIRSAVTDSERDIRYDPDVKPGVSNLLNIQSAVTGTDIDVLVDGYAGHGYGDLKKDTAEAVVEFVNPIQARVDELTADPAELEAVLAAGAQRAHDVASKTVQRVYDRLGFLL

SMILES	Percent Effect [%]
COCCN1CCC(NCc2cccc(F)c2)C1 (stereo not given)	-5.04
CC(c1nc(C2CC2)no1)N1CCN(c2ccc(C#N)cn2)CC1 (stereo not given)	0.106
CCCNCc1ccc(-c2ccnc3[nH]ccc23)cc1	-1.02
COCCN1C(=O)CO[C@H]2CN(S(=O)(=O)c3ccccc3)C[C@H]21	-1.73
Cc1cc(C)n(CC2CCCN2C(=O)c2c(C)noc2C)n1 (stereo not given)	66.8
O=C(C1=CCCC1)N1CCO[C@H]2[C@@H](OCC3CC3)CC[C@@H]21	0.105
CCc1noc(CN2CCN(c3nccs3)CC2)n1	71.8
CCc1noc(C)c1C(=O)N1CCCC1Cn1nc(C)cc1C (stereo not given)	1.85
c1cncc(OCc2noc3c2CN(Cc2ccsc2)CC3)c1	-0.692
CC(C)OCCCNC(=O)CS(=O)(=O)Cc1ccc(Cl)cc1	75.4
c1coc(CN2CC[C@H]3O[C@@H](COCC4CC4)CC[C@H]32)c1	-3.59
Cc1ncsc1C(=O)N(Cc1ccccc1)C1CC1	-6.55
CC(C)(C)c1nc(CN2CCCC(Cn3cncn3)C2)cs1 (stereo not given)	3.52
Cc1ncsc1C(=O)NC1CCN(CCCC#N)CC1	-4.15
CCNC(=O)N(C)C(c1cccc(F)c1)c1ccccn1 (stereo not given)	2.8
Cc1occc1C(=O)N1C[C@@H]2CCCO[C@@H]2[C@H](N(C)Cc2ccco2)C1	1.95
O=C(c1ccccc1)N1CC[C@H]2C[C@H](c3nccs3)O[C@@H]2C1	0.277
CC[C@H]1CN2CC[C@H]1C[C@@H]2CNCc1ccc(OC(F)(F)F)cc1	-0.828
COc1ccc(CCc2nnc(NC(=O)C3CC34CCC4)s2)cc1OC (stereo not given)	-2.9
O=C(N[C@@H]1CN(C2CCCC2)C[C@@H]2CCCO[C@@H]21)c1cnccn1	-1.79
Cn1ccnc1CN1C(=O)CO[C@H]2CN(Cc3ccc(F)c(F)c3)C[C@H]21	2.2
Cc1ccc(-c2nnc(CN3CCCCC3Cn3cncn3)o2)cc1 (stereo not given)	3.48
Cc1cccc(C)c1OCCC(=O)N1CCC(c2nncn2C)CC1	3.92

SMILES	Percent Effect [%]
CCN(CC)S(=O)(=O)N1CCCC(c2ncc3c(n2)CCN(C)C3)C1 (stereo not given)	50.2
CCS(=O)(=O)N1CCC[C@]2(C(=O)N(C)C)CN(c3ccccn3)C[C@@H]2C1	-1.99
COc1c(CNC2CCN(c3ncccn3)CC2)c(C(C)C)nn1C	1.66
COc1cccc(F)c1CN1CCC(c2nc(C)cc(C)n2)C1 (stereo not given)	70.2
CC(C)CN(C)c1ccc(C(=O)N2CCCC2c2cnn(C)c2)cn1 (stereo not given)	2.24
Cc1nnc2n1CCN(Cc1csc(-c3ncccn3)n1)C2	59
CC(C)NC(=O)N1CCC2(CC1)C(=O)NCCN2Cc1ccccc1	-4.29
Cc1cc(CN2CCN(C(=O)NCc3ccoc3)CC2)no1	-3.89
Cc1ccc(CN(C)C(=O)CN2CCCC(Cn3cncn3)C2)cc1 (stereo not given)	11.8
c1ccc(O[C@@H]2CC[C@H]3[C@H]2OCCN3Cc2ccsc2)nc1	8.46
CCCN1CCCC2(CCN(Cc3noc(C4CCCC4)n3)C2)C1=O (stereo not given)	7.84
CC(C)c1noc(CN2CCC(c3ccnn3CCO)CC2)n1	-1.43
Cc1cc(CN2CCN(C(=O)NCc3cccs3)CC2)no1	-4.93
Cc1cc(NC(=O)CN2CCc3cncnc3C2)no1	69
c1cnnc(NCC2CN(CCn3cccn3)CCO2)c1 (stereo not given)	-1.42
c1cnnc(N2CCCC(NCc3nc(-c4ccco4)no3)C2)c1 (stereo not given)	90.8
CC(c1ccc2c(c1)OCO2)N1Cc2nc(N(C)C)ncc2C1=O (stereo not given)	4.59
O=C(COc1ccc(Cl)cc1)N1CCOCC1c1ncon1 (stereo not given)	3.96
Cc1ncsc1C(=O)NC1CCN(CCC(N)=O)CC1	0.56
COCCN1C[C@H]2CCN(C(=O)Nc3ccccc3C)CC[C@H]2S1(=O)=O	-4.45
Cc1cccc(CN2CCC[C@@H]3CN(C(=O)c4ccco4)C[C@@H]32)n1	0.174
CCn1cnnc1CNC(=O)NC(c1cccs1)C1CCCC1 (stereo not given)	55.9
N#Cc1cn[nH]c1NCc1cc(I)cc(I)c1O	3.89

SMILES	Percent Effect [%]
CN(Cc1nnc2n1CCC2)C(=O)c1ccc2c(c1)OCCCO2	19.8
CC(NCc1c(C(C)C)nn(C)c1N1CCOCC1)C(=O)N(C)C (stereo not given)	71.4
c1cnc(N2CC[C@@H]3[C@@H]2CCN3Cc2cccs2)nc1	-3.73
Cc1noc(CN(Cc2cccs2)C2CCS(=O)(=O)C2)n1 (stereo not given)	-5.5
COc1ccc(CN2C[C@H]3CN(c4cncnc4)C(=O)[C@H]3C2)cc1	0.241
CNC(=O)[C@@H]1COC[C@H]2CN(C(=O)c3cccc(OC)c3)C[C@H]21	1.06
Cc1cnn(CC2CCCN2Cc2coc(-c3cccc(F)c3)n2)c1 (stereo not given)	4.37
Cc1c[nH]c(CN2CC[C@@]3(O)CCN(C(=O)C4CCC4)C[C@H]3C2)n1	1.37
CNC(=O)[C@@]12CCO[C@@H]1CCN(Cc1cccc(C)c1)C2	-2.81
Cc1ccn(-c2ccc(N3CCCN(Cc4ccccc4)CC3)nn2)n1	119
Fc1cnc(N2CC[C@@H]3O[C@H](COCc4ccccn4)CC[C@@H]32)nc1	-3.79
Cn1cnnc1C1CCN(C(=O)c2cc3c(s2)CCCC3)CC1	83.8
Cc1cc(C)n(CC2CCCN2C(=O)Cc2c(C)noc2C)n1 (stereo not given)	-1.17
Cc1csc(C(=O)NCCN2CCC(c3cccs3)CC2)c1	0.44
CCn1cc(S(=O)(=O)NC(=O)CCc2c[nH]c3ccccc23)cn1	57.5
CN(CC(=O)Nc1cccnc1)C1CCCN(c2cccnn2)C1 (stereo not given)	57.9
CCn1cnnc1CNC(=O)NC(C)c1cccs1 (stereo not given)	-0.56
COc1ccc(Cc2nnc(NC(=O)C3CC34CCC4)s2)cc1OC (stereo not given)	1.5
O=C(C1CCC1)N1C[C@H]2CNC[C@H]2C1	9.01
Cc1noc(C)c1CN(Cc1cccs1)C1CCS(=O)(=O)C1 (stereo not given)	59.4
CCN1C[C@@H]2[C@@H](OC)CCN(C(=O)c3cc(C)nn3CC)[C@@H]2C1	-1.95
O=S1(=O)CCC(N(Cc2nc3ccccc3o2)Cc2cccs2)C1 (stereo not given)	57
CSC1=Nc2c(cnn2-c2cccc(Cl)c2)C2=NCCCN12	1.3

SMILES	Percent Effect [%]
O=C1CC[C@H]2CN(Cc3ccc(Cl)s3)CC[C@H]2N1CCc1c[nH]cn1	0.411
c1ccc(Cc2nnc(CN3CCCCC3Cn3cncn3)o2)cc1 (stereo not given)	-0.0684
COc1ccccc1CN1CCC(c2nccc(C)n2)C1 (stereo not given)	22
O=C(COc1cccc(Br)c1)N1CCOCC1c1ncon1 (stereo not given)	-4.77
c1cnnc(N2CCCC(NCc3nc(-c4cccs4)no3)C2)c1 (stereo not given)	-1.29
Cc1ccc(N2C[C@@H]3CN(C(=O)c4ccccc4)CCO[C@@H]3C2)nn1	12.7
CN(C)c1ncccc1CNC(=O)N1CCCC1c1ccsc1 (stereo not given)	-2.64
CN1CCc2nc(C3CCCN(S(=O)(=O)N4CCCC4)C3)ncc2C1 (stereo not given)	-5.94
C=Cn1cc(CN2CCC(c3ncc(Cl)cc3S(C)(=O)=O)CC2)c(C)n1	-5.42
Cc1cnn(CC2CCCCN2Cc2nc(N)c3ccccc3n2)c1 (stereo not given)	1.18
CCN(CCCNCc1c(C)nn(C)c1N(C)C)S(C)(=O)=O	-2.27
Cc1ccccc1C1(C(=O)NCCN2CCCC2)CCOCC1	1.49
Fc1ccc(-c2nc(CN3CCCCC3Cn3cncn3)co2)cc1 (stereo not given)	-4.8
O=C(CC1CC1)N1CCC2(CC1)C(=O)NCCN2Cc1ccccc1	54.2
CCN1CCCN(c2ccc(-n3ccc(C)n3)nn2)CC1	1.17
Cc1nc(C)c(CNC[C@@]2(COc3cccnc3)C[C@@H](O)[C@@H](O)C2)s1	-10.4
CCCS(=O)(=O)N1CC[C@H]2O[C@H](c3nnc(C)o3)CC[C@H]21	-5.84
O=C(NC1CC1)N1CCC2(CC1)C(=O)NCCN2Cc1ccccc1	-5.09
CCCC(=O)N(C)C(c1cccc(F)c1)c1ccccn1 (stereo not given)	-2.61
CCN(CC1CCOC1)C(=O)c1ccc(N2CCOCC2)c(F)c1 (stereo not given)	18.7
COc1ccccc1OCCc1nnc(NC(=O)C2CC23CCC3)s1 (stereo not given)	72.7
CCN1CCN(C(=O)c2cc(-c3ccc(C)o3)n[nH]2)[C@H]2CS(=O)(=O)C[C@H]21	2.31
Cc1c(Cl)c(C(=O)NC(C)CN2CCOCC2)nn1C (stereo not given)	-1.4

SMILES	Percent Effect [%]
COCCc1noc(CN(C)C2CCCN(c3ccc(C)nn3)C2)n1 (stereo not given)	0.711
O=C(c1ccccn1)N1C[C@@H]2CC[C@H](C1)N(C(=O)CCN1CCCC1)C2	4.71
Fc1cccc(-c2nc(CN3CCCC3Cn3cncn3)co2)c1 (stereo not given)	10.9
Fc1ccccc1CO[C@@H]1C[C@H]2CN(c3ncccn3)CCN2C1	-4.64
C[C@H]1C[C@H]2CN(C(=O)CC3CC3)CC[C@H]2O1	2.03
NCCN1C(=O)CC[C@H]2CN(Cc3ccc4occc4c3)CC[C@H]21	1.29
COCC1CC2(CCN(C(=O)c3ccc(F)c(Cl)c3)CC2)CO1 (stereo not given)	54.8
N#Cc1ccc(S(=O)(=O)NC(=O)C2CC(c3ccccc3)=NO2)cc1 (stereo not given)	0.0809
CN1C(=O)CC(C(=O)O)C12CCN(Cc1ccc(F)c(Cl)c1)CC2 (stereo not given)	-3.47
NC(=O)N1CCc2cc(C(=O)O)c(-c3ccsc3)nc2CC1	-4.21
CCS(=O)(=O)N1C[C@@H](OCc2ccccn2)[C@@H]2OCCC[C@@H]21	4.01
CC(C)c1nc(CN2CCC(c3ccnn3CCO)CC2)no1	61.5
CCn1c(C(=O)N2CCN(C(=O)NC(C)C)CC2)cc2ccccc21	0.24
CN(C)C(=O)CN1C[C@@H]2CC[C@H](C1)N(Cc1c(F)cccc1Cl)C2	2.26
CN(Cc1ccccc1)C(=O)CN1CCCC(Cn2cncn2)C1 (stereo not given)	5.08
Cc1cccc(NCc2nc(C)ccc2O)c1	52.2
Cc1nn(C)c(N(C)C)c1CNCCCNS(C)(=O)=O	24.1
CC(c1ccncc1)N1Cc2nc(N(C)C)ncc2C1=O (stereo not given)	0.86
N#Cc1cn[nH]c1NCc1cc(Cl)cc(Cl)c1O	8.64
Cc1ccc(CS(=O)(=O)CC(=O)NCCCOC(C)C)cc1	-5.37
CC(=O)c1cccc(NC(=O)N(CC(F)F)C2CC2)c1	4.27
O=S(=O)(c1ccccc1)N1C[C@@H]2COC[C@]2(COCC2CC2)C1	9.94
CC(NC(=O)C1CCCCC1)c1cc(O)nc(-c2cccnc2)n1 (stereo not given)	0.0653

Reference: ChEMBL document CHEMBL3988442, “University of Dundee, Small-Polar-MMV Screening Library” (2021)
